Bioassay records as filed in PubChem BioAssay.
Hits are enriched below; roughly 10% of the tested compounds scored in any of these assays.
SARS PLpro yeast – qHTS of Yeast-based Assay for SARS-CoV PLP; S. cerevisiae expressing SARS-CoV PLpro, growth rescue; 330,000 tested, 0.19% active; AID 485353, 2010; Potency, µM (doses to about 32.9 µM), without a hit: at the top dose activity, positive = growth rescue, usual class: activators; further: 0% is about no effect; nearly all actives have a fitted effect of over 55% in size
Pf growth 96h – Primary qHTS for delayed death inhibitors of the malarial parasite plastid, 96 hour incubation; P. falciparum luciferase reporter growth, 96 h; Potency, µM (highest dose often 28.7 µM), for inactives: at the highest dose activity change, negative = inhibition, most hits filed as inhibitors; 320,000 tested, 6.9% active; active means well fitted inhibition curve with a large enough effect; inconclusive means small, poorly fitted or top-dose-only effect, or another doubt; inactive means no such curve, though single readings can be large or run the other way; further: on the % scale 0 is the no-effect control and ±100 the full control effect
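Plates of compound plus infected erythrocytes (2% hematocrit, 0.05% parasitemia final) incubate 96 hours, 37 C, 5% CO2. Detection reagent added; reduced luminescence from the parasites' luciferase reporter flags inhibition.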
NS1 inh – qHTS Assay for Inhibitors of Influenza NS1 Protein Function; AID 2326, 2010; 270,000 tested, 0.4% active; Potency, µM (doses to about 46.1 µM), for inactives: at the top dose activity, positive = more growth; further: actives are rising curves; nearly all actives have a fitted effect of over 50% in size
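Recovery from NS1-induced slow growth read by OD600 in budding yeast switched to galactose assay medium (pH 6.0, -URA) at 1:100 dilution. Compound 23 nl per well; the matching strain lacking NS1 serves as control.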
Pf growth 48h – Primary qHTS for delayed death inhibitors of the malarial parasite plastid, 48 hour incubation | 310,000 tested, 5.9% active | Potency, µM (series often up to 28.7 µM), for inactives: at the top dose activity change, negative = inhibition, most hits filed as inhibitors | P. falciparum luciferase growth in erythrocytes, 48 h | AID 504832, 2011; active means well fitted inhibition curve with a large enough effect; inconclusive means small, poorly fitted or top-dose-only effect, or another doubt; inactive means no such curve, though single readings can be large or run the other way; further: on the % scale 0 is the no-effect control and ±100 the full control effect
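Firefly luciferase activity from engineered P. falciparum reports growth; inhibitors lower the luminescent signal. Cultures contained 2% hematocrit erythrocytes at 0.1% final parasitemia.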
The depositor's hits bear a star; ? = inconclusive; / = no result given. Unless noted, the call rests on the fitted dose curve. Potency means the concentration at half of the fitted maximal effect.

SMILES	SARS PLpro yeast	Pf growth 96h	NS1 inh	Pf growth 48h
Cc1nc(-c2cccnc2)sc1C(=O)Nc1cccc(C(F)(F)F)c1	-14%	12µM*	1%	?
Cc1ccc(S(=O)(=O)N2CCN(C(=S)NCC3CCCO3)CC2)cc1 (stereo not drawn)	4%	3.3µM*	/	3.7µM*
C[C@H]1O[C@@H](O[C@H]2[C@@H](O)C[C@H](O[C@H]3[C@@H](O)C[C@H](O[C@H]4CC[C@@]5(C)[C@H](CC[C@@H]6[C@@H]5CC[C@]5(C)[C@@H](C7=CC(=O)OC7)CC[C@]65O)C4)O[C@@H]3C)O[C@@H]2C)C[C@H](O)[C@@H]1O	3%	4.1µM*	-7%	?
COC(=O)Nc1c(-c2ccccc2)nc2ccc(C)cn12	5%	4.7µM*	0%	6%
Fc1ccc(COc2ccccc2CNCc2ccncc2)cc1	3%	?	2%	?
COc1cc(/C=N/NC(=O)c2ccccn2)ccc1OC(=O)c1ccccc1Br	-3%	2.1µM*	-4%	44%
O=C(Cc1cccc2ccccc12)N/N=C/c1ccc(F)cc1	2%	?	-1%	?
COc1ccc2c(c1)O[C@@H](c1ccc3c(c1)OCO3)[C@H](OC(=O)Nc1cc(OC)c(OC)c(OC)c1)C2=O	4%	?	?	13µM*
CSCCC(NC(=O)c1ccco1)C(=O)N1CCCC(C(F)(F)F)C1 (stereo not drawn)	0%	?	/	-10%
CN1C(=O)COc2ccc(C(=O)c3oc4ccccc4c3-c3cnc4c(c3)COc3ccccc3-4)cc21	10%	6%	13%	?
NS(=O)(=O)c1ccc(CCNC(=O)CSc2nc3ccsc3c(=O)n2CC(=O)O)cc1	16%	1.2µM*	-1%	-11%
Cc1ccc(Nc2nc(NCCO)c3ccccc3n2)cc1C	-5%	?	-51%	0.47µM*
CC1=C(C(=O)Nc2ccccc2)C2(CCCCC2)C(C#N)=C(S)N1	8%	10µM*	27%	/
Cc1cccc(NS(=O)(=O)c2cc3c(cc2C)n(C)c(=O)c(=O)n3C)c1	4%	13µM*	12%	?
CC1CCCN(C(=O)COC(=O)CNC(=O)c2ccc(Br)cc2)C1 (stereo not drawn)	/	2%	/	-2%
CCCCC(=O)N(Cc1ccc(-c2ccccc2-c2nn[nH]n2)cc1)C(C(=O)O)C(C)C (stereo not drawn)	/	11µM*	/	15µM*
COc1ccccc1NC(=O)COC(=O)c1ccc2ccccc2n1	-8%	/	/	/
Cc1onc(-c2ccccc2)c1C(=O)OCC(=O)N1CCN(c2ccccc2)CC1	0%	1%	/	-12%
Cc1ccc(O)c(/C=N/NC(=O)CN2CCCC2)c1	-7%	?	-4%	?
O=C(Nc1nc(-c2ccccn2)cs1)c1cccc(-n2cnnn2)c1	-1%	0.93µM*	-6%	1.2µM*
Cc1cc(-c2ccc(Br)cc2)n[nH]1	-2%	73%	2%	118%
Cc1oc(-c2cccc(Br)c2)[n+]([O-])c1C	1%	?	/	25%
O=C(O)c1ccc2c(c1)C(=O)N(CCc1ccc(O)cc1)C2=O	-4%	-7%	/	3%
COc1cccc(N2C(C(C)=O)=NN(c3ccccc3)C2c2ccc(N3CCOCC3)cc2)c1 (stereo not drawn)	-28%	?	-23%	13µM*
COc1ccc(-c2oc(=O)c3cc(OC)c(OC)cc3c2C#C[C@]2(O)CC[C@H]3[C@@H]4CCc5cc(OC)ccc5[C@H]4CC[C@@]32C)cc1	2%	/	/	/
SMILES	SARS PLpro yeast	Pf growth 96h	NS1 inh	Pf growth 48h
CCC(=O)NCCCNc1nc2c(C)cccc2cc1C#N	-5%	3%	/	24%
COc1n[nH]c(C(=O)Nc2cc(Cl)ccc2Cl)c1[N+](=O)[O-]	-1%	4.7µM*	-25%	?
CCOc1cc(NC(=O)c2ccco2)c(OCC)cc1NC(=O)Cc1cccc(OC)c1	-8%	1%	-9%	4.7µM*
CCOc1ccc(CN(C)C(=O)CCc2ccc(S(=O)(=O)N3CCCCCC3)cc2)cc1	2%	?	/	13µM*
Cc1cc(Cl)ccc1OCC(=O)NC1CCCC1	-8%	?	-81%	/
CC(C)CCN1CCN(Cc2cccn2-c2cccnc2)CC1CCO (stereo not drawn)	1%	?	0%	-9%
